Screen size: about 420,000 compounds; about 64,000 (15%) were called active. About 27% were inconclusive and are not listed. These entries were drawn from the full list. Where a call stands in place of a potency, no number is given. Values without a mark were called inactive. Calls follow the shape of the dose curve; as a rule, active = well fitted inhibition curve with a large enough effect; inconclusive = small, poorly fitted or top-dose-only effect; inactive = flat fitted curve, though single readings scatter.
Experiment: qHTS for Inhibitors of human tyrosyl-DNA phosphodiesterase 1 (TDP1): qHTS in cells in absence of CPT; also: nearly all actives have a fitted effect of over 55% in size
Conditions: DT40 Tdp1-/- hTDP1 cells, no CPT, ATP luminescence, 48 h; activity change, negative = growth inhibition: at 46.2 µM (top of the series)
Method in brief: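 DT40 Tdp1-/-;hTDP1 cells, no CPT (DMSO vehicle only), 400 cells/well; compounds pin-transferred; ≥48 hr, 37 °C; CellTiter-Glo 30 min RT dark, luminescence read.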
Potency is read from the fitted curve at half-maximal effect.

With CC(=O)N1CSCC1C(=O)O (centres undefined) as the compound, how does the Potency read?
Its Potency is “inactive”.

With CC(C)(C)CN1C(=O)C(=O)NC[C@H]1Cc1cccc2ccccc12 as the compound, how does the Potency read?
Its Potency is “inactive”.

With Cc1c(S(=O)(=O)N2CC(C)CC(C)C2)c(=O)n(C)c(=O)n1C (centres undefined) as the compound, how does the Potency read?
Its Potency is “inactive”.

With COc1cc2c(cc1OC)CN(C(=O)c1ccc(S(=O)(=O)N3CCCCCC3)cc1)CC2 as the compound, how does the Potency read?
The Potency was 14.6 µM (active).

With Brc1ccc(-c2csc(N/N=C/c3ccc4c(c3)OCO4)n2)cc1 as the compound, how does the Potency read?
The Potency was 8.2 µM (active).

For CC(=O)Nc1ccc(OCC(O)CN2CCN(c3ccccc3Cl)CC2)cc1 (centres undefined), which Potency is on record?
Its Potency is “inactive”.

Which Potency does the source give for CCc1ccccc1NC(=O)Cc1cn(C)c2ccccc12 here?
The Potency was “inactive”.

Which Potency does the source give for COc1ccc(S(=O)(=O)NCc2ccc(C(=O)N(C)Cc3ccco3)cc2)cc1 here?
Its Potency is “inactive”.

For Cc1cc(C)n2c(NCc3ccccc3)c(CC(C)C)nc2n1, which Potency is on record?
Its Potency is 23.1 µM (active).

Which Potency does the source give for CCc1[nH]nc(C(=O)N2CCCC(CO)(Cc3ccc(F)cc3F)C2)c1C (centres undefined) here?
Its Potency is “inactive”.

With O=C1CCC[C@@H]2C[C@@]3(C[C@@H]4CCN1[C@H]24)Nc1ccccc1NC3=NCc1ccccc1 as the compound, how does the Potency read?
Its Potency is “inactive”.

With O=C(CC1SCCNC1=O)Nc1ccc(Cl)c(Cl)c1 (centres undefined) as the compound, how does the Potency read?
The Potency was “inactive”.

For CCCC(=O)Nc1ncnc2c1ncn2[C@@H]1O[C@@H]2OP(=O)(O)OC[C@H]2[C@H]1OC(=O)CCC, which Potency is on record?
Its Potency is “inactive”.

With CCCn1c(=N)n(CC(=O)c2ccc(Cl)c(Cl)c2)c2ccccc21 as the compound, how does the Potency read?
Its Potency is 11.6 µM (active).

For CCOc1cc2[nH]c(=O)n(Cc3ccc(C(=O)NCCCN4CCCC4=O)cc3)c(=O)c2cc1OCC, which Potency is on record?
Its Potency is “inactive”.

With CCOc1ccccc1CNS(=O)(=O)c1cc(-c2cc(C)no2)ccc1C as the compound, how does the Potency read?
The Potency was “inactive”.

Which Potency does the source give for COc1ccccc1C(=O)N[C@@H]1c2ccccc2C2(CCN(C(=O)c3csnn3)CC2)[C@H]1OC here?
The Potency was “inactive”.

With COC(C[C@H](O)CC(=O)COCc1ccccc1)OC as the compound, how does the Potency read?
Its Potency is “inactive”.

Which Potency does the source give for CN(c1ccccc1)S(=O)(=O)c1cccc(C(=O)NNC(=O)c2ccncc2)c1 here?
Its Potency is “inactive”.

With CCOc1ccc(-c2n[nH]c(=S)n2/N=C/c2cc3c(cc2[N+](=O)[O-])OCO3)cc1 as the compound, how does the Potency read?
Its Potency is “inactive”.

With CC(C)Oc1ccc(C(=O)NC(C)(C)CO)cc1 as the compound, how does the Potency read?
Its Potency is “inactive”.

For O=S(=O)(NC1CC1)c1ccc(F)c(F)c1, which Potency is on record?
The Potency was “inactive”.

With CCC(C)N(C(=O)Cn1nc(C)c([N+](=O)[O-])c1C)C1CCS(=O)(=O)C1 (centres undefined) as the compound, how does the Potency read?
The Potency was “inactive”.

With CC(=O)c1ccc(NC(=O)CSc2c(C(C)C)cnc3c2c(=O)n(C)c(=O)n3C)cc1 as the compound, how does the Potency read?
Its Potency is 14.6 µM (active).

Which Potency does the source give for CC(=O)Nc1ccc(S(=O)(=O)N2CCSCC2)cc1 here?
The Potency was “inactive”.

For COc1ccc(OCC(=O)Nc2ccc(NC(=O)c3ccco3)c(C)c2)cc1, which Potency is on record?
The Potency was “inactive”.

With Cc1cc(C)cc(OCC(=O)Nc2c(C(=O)c3ccccc3)oc3ccccc23)c1 as the compound, how does the Potency read?
The Potency was “inactive”.

For Nc1c(N(CCCO)C(=O)C2CCCC2)c(=O)[nH]c(=O)n1Cc1ccccc1, which Potency is on record?
Its Potency is “inactive”.

Which Potency does the source give for CN(C)CCNC(=O)c1[nH]nc2c1CCc1ccccc1-2 here?
Its Potency is “inactive”.

Which Potency does the source give for COc1ccc(Nc2ncc(C(=O)Nc3cc(C)ccc3OC)c3ccccc23)cc1 here?
Its Potency is 23.1 µM (active).

Which Potency does the source give for C[C@H]1CN([C@@H](C)CO)C(=O)CCCn2cc(nn2)CO[C@@H]1CN(C)S(=O)(=O)c1ccccc1C#N here?
The Potency was “inactive”.

Which Potency does the source give for Cc1ccc(-c2noc(CSc3nnnn3-c3ccccc3)n2)cc1 here?
Its Potency is “inactive”.

For COc1cccc(-c2cc(C(=O)N/N=C/c3ccc(OC)c(COC(C)=O)c3)c3ccccc3n2)c1, which Potency is on record?
The Potency was 2.06 µM (active).

With COc1ccc(-c2[nH]ncc2CN(C)Cc2c(C)n[nH]c2C)c(OC)c1 as the compound, how does the Potency read?
The Potency was “inactive”.

With COc1ccc(NC(=O)C2CCCN(S(=O)(=O)c3cccc4cccnc34)C2)cc1OC (centres undefined) as the compound, how does the Potency read?
The Potency was “inactive”.

Which Potency does the source give for CC(Oc1ccc(F)cc1)C(=O)Nc1cc(S(=O)(=O)N2CCOCC2)ccc1N1CCN(C)CC1 (centres undefined) here?
The Potency was “inactive”.

For O=C(c1cccnc1)N(Cc1ccccc1)C(=O)c1cccnc1, which Potency is on record?
The Potency was “inactive”.

With O=C(NCc1ccco1)c1nn2cccnc2c1Cl as the compound, how does the Potency read?
Its Potency is “inactive”.

For COc1ccc(C2CC(=O)n3c(nc4ccccc43)S2)cc1OC (centres undefined), which Potency is on record?
Its Potency is “inactive”.

With Cc1cc(C(F)(F)F)nn1-c1nc(-c2ccco2)cc(C(F)(F)F)n1 as the compound, how does the Potency read?
The Potency was “inactive”.

For CC(=O)Nc1ccc(S(=O)(=O)N2CCC(C(=O)NC3CC3)CC2)cc1, which Potency is on record?
Its Potency is “inactive”.

For CCC(=O)N1CCN=C1SCc1ccc(F)cc1, which Potency is on record?
The Potency was “inactive”.

For CNS(=O)(=O)c1cccc(C(=O)OCC(=O)N2c3ccccc3NC(=O)C2(C)C)c1, which Potency is on record?
The Potency was “inactive”.

With Cc1ccc(NC(=O)CC(=O)Nc2ccc(C)cc2)cc1 as the compound, how does the Potency read?
Its Potency is “inactive”.

For O=S(=O)(NCc1ccccc1)c1ccc(S(=O)(=O)N2CCCC2)cc1, which Potency is on record?
Its Potency is “inactive”.

Which Potency does the source give for Cc1ccc2c(c1)N(CC(=O)NCCCN1CCCCC1)C(=O)c1cccnc1O2 here?
Its Potency is “inactive”.

Which Potency does the source give for CCCOc1ccc(C(=O)NCCc2ccccc2)cc1 here?
Its Potency is “inactive”.

With N=c1c2c(-c3ccccc3)c(-c3ccccc3)n(Cc3ccccc3)c2ncn1CCCO as the compound, how does the Potency read?
Its Potency is 18.4 µM (active).

Which Potency does the source give for Cc1cc(C)cc(NC(=O)N2CCCCCCC2)c1 here?
Its Potency is “inactive”.

With O=C(Nc1cc2c3c(c1)CC(=O)N3CCC2)c1ccccc1F as the compound, how does the Potency read?
The Potency was “inactive”.

For COC(=O)c1ccccc1NC(=O)c1ccccc1NS(C)(=O)=O, which Potency is on record?
Its Potency is “inactive”.

With Cc1ccc(O)c(NC(=O)CCS(=O)(=O)c2nc(-c3ccc4c(c3)OCO4)cc(C(F)(F)F)n2)c1 as the compound, how does the Potency read?
The Potency was 11.6 µM (active).

For COc1ccc(S(=O)(=O)NCC(c2ccco2)N2CCOCC2)cc1 (centres undefined), which Potency is on record?
Its Potency is “inactive”.

With CCCCOc1ccc(C(=O)NN2CCN(C)CC2)cc1 as the compound, how does the Potency read?
The Potency was “inactive”.
